# Results: PubChem BioAssay (NCI)
# Compounds without any hit were thinned out: in the full panel of roughly 79,000, 15% have a hit. Active and inactive are the calls of the source. Cut-off read from the data, not from the text of the source: active = growth inhibition above about 70%; inactive = the rest.
# Experiments:
# [1] = NCI Yeast Anticancer Drug Screen. Data for the rad50 strain (AID 155);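 note: 0% = growth of vehicle-only cultures of the same strain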; conditions: S. cerevisiae rad50 strain growth inhibition; at 50.0 µM; active compounds read high
# In short: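 Readout: growth inhibition relative to vehicle-treated cultures. Compound exposure was carried out in a genetically defined yeast strain deficient in DNA damage repair.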
# [2] = NCI Yeast Anticancer Drug Screen. Data for the mec2-1 strain (AID 157); conditions: S. cerevisiae mec2-1 strain, at 50.0 µM, active compounds read high
# In short: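 Readout is yeast growth inhibition, normalised to vehicle-treated controls, in the mec2-1 strain exposed to compound.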
# [3] = NCI Yeast Anticancer Drug Screen. Data for the sgs1 mgt1 strain (AID 161);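 note: 0% = growth of cultures given vehicle only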; conditions: S. cerevisiae sgs1 mgt1 strain, at 50.0 µM, active compounds read high
# In short: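 This yeast growth screen uses a strain with defined DNA-repair lesions; compound-treated growth is compared with vehicle-treated growth.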
# [4] = NCI Yeast Anticancer Drug Screen. Data for the cln2 rad14 strain (AID 165);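 note: 0% = growth equal to vehicle treated cultures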; conditions: S. cerevisiae cln2 rad14 strain, at 50.0 µM, active compounds read high
# In short: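 Relative to vehicle controls, growth inhibition of compound-treated cln2 rad14 yeast was recorded.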
# [5] = NCI Yeast Anticancer Drug Screen. Data for the bub3 strain (AID 167); conditions: S. cerevisiae bub3 mutant strain, at 50.0 µM, active compounds read high
# In short: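 Readout: yeast growth inhibition, expressed relative to vehicle-only wells. The test organism is a mutant strain from a panel with lesions in DNA repair or checkpoint genes.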
# [6] = NCI Yeast Anticancer Drug Screen. Data for the mlh1 rad18 strain (AID 175); conditions: S. cerevisiae mlh1 rad18 strain growth inhibition; at 50.0 µM; active compounds read high
# In short: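 Test agents were incubated with a yeast strain of defined genotype (DNA damage repair defect). Inhibition of growth was derived by comparison with vehicle-exposed cultures.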
SMILES,growth inhibition [1],growth inhibition [2],growth inhibition [3],growth inhibition [4],growth inhibition [5],growth inhibition [6]
COc1ccc(NC(C)=O)c([N+](=O)[O-])c1,23.3% (inactive),0.25% (inactive),19.3% (inactive),16.3% (inactive),-8.35% (inactive),6.3% (inactive)
C=CCNC(=O)N(CCC)CCCC(NC(C)=O)C(=O)NCc1ccccc1 (stereo not drawn),-9.75% (inactive),-27.5% (inactive),-14.8% (inactive),10.4% (inactive),-17.1% (inactive),-9.7% (inactive)
CC#CC(C)(C)N(C)C,-16.6% (inactive),-8.45% (inactive),-8.75% (inactive),-21.4% (inactive),12.8% (inactive),14.1% (inactive)
CCc1c2ccccc2cc2ccccc12,-1% (inactive),1.85% (inactive),-16.6% (inactive),9.75% (inactive),1.8% (inactive),-5.95% (inactive)
CC(=O)Nc1cccc2[nH]c(=O)c3ccccc3c12,3.4% (inactive),-6.4% (inactive),-5.8% (inactive),-19.3% (inactive),-16.9% (inactive),4.55% (inactive)
O=C(O)c1ccccc1N=N/C(=N\Nc1ccccc1C(=O)O)c1ccnc2ccccc12,37.5% (inactive),10% (inactive),29.3% (inactive),11.2% (inactive),2.8% (inactive),26.9% (inactive)
C=C1C[C@]23CC[C@@H]4C(CO)(CO)CC(=O)C[C@]4(C)[C@@H]2C(O)C[C@H]1C3 (stereo partly drawn),30.6% (inactive),17.9% (inactive),17.8% (inactive),-5.05% (inactive),7.05% (inactive),30.9% (inactive)
Cc1cc(C)c(N=Nc2cc(C)c(N)cc2N)c(S(=O)(=O)O)c1,-21.6% (inactive),-1.35% (inactive),-2.1% (inactive),-61.5% (inactive),7.3% (inactive),10.8% (inactive)
CCOC(=O)C(=N\Nc1cc(C)cc(C)c1)/C(C)=N\NC(N)=S,25.1% (inactive),38.8% (inactive),20.1% (inactive),57.5% (inactive),58.5% (inactive),45.6% (inactive)
Cc1cccc([Si](c2ccccc2)(c2ccccc2)c2ccccc2)c1,-3.7% (inactive),-6.35% (inactive),-9.2% (inactive),-0.75% (inactive),-21.6% (inactive),8.8% (inactive)
CC(CCC(=O)O)C1CCC2C3CCC4CCCCC4(C)C3CCC12C (stereo not drawn),8.4% (inactive),41.9% (inactive),43.3% (inactive),17.3% (inactive),51.2% (inactive),49.5% (inactive)
CC(=O)Nc1cc2cc(NC(=O)C(Cl)(Cl)Cl)ccc2oc1=O,-24.3% (inactive),-17.4% (inactive),-4.65% (inactive),0.55% (inactive),-11.7% (inactive),-24.6% (inactive)
CCOC(=O)C(Cc1c[nH]c2ccccc12)NCCN (stereo not drawn),-4.85% (inactive),4.8% (inactive),-1.45% (inactive),-9.95% (inactive),-7.25% (inactive),-3.8% (inactive)
O=C1Nc2ccc3[nH]ncc3c2C1=O,11.7% (inactive),-0.65% (inactive),-2.45% (inactive),-11.8% (inactive),-9.55% (inactive),7.6% (inactive)
Cc1cccc(NC(=O)COc2ccc(Cl)cc2)c1C,12.4% (inactive),8.6% (inactive),5.1% (inactive),-15.2% (inactive),13.1% (inactive),-4.7% (inactive)
CCCCN(C)CCNc1cc(C)nc(Nc2nc3ccc(Cl)cc3[nH]2)n1,90% (active),96.2% (active),74.9% (active),96.6% (active),97.9% (active),96.2% (active)
N#CC(=S)N(C(=O)c1ccc(Cl)cc1)c1ccccc1Cl,-1.4% (inactive),28.6% (inactive),12.6% (inactive),-18.9% (inactive),45.5% (inactive),24.9% (inactive)
CCOC(=O)C(C#N)(Cc1ccccc1CC(C#N)(NC(C)=O)C(=O)OCC)NC(C)=O (stereo not drawn),-4.9% (inactive),-0.25% (inactive),-10.1% (inactive),-0.3% (inactive),-3.4% (inactive),10.7% (inactive)
CC1CC(NN(C)C)C2(C(N)=O)C(N)=NC(=O)C12C#N (stereo not drawn),5.45% (inactive),9.15% (inactive),-23.9% (inactive),3.8% (inactive),-24.7% (inactive),-46.1% (inactive)

SMILES,growth inhibition [1],growth inhibition [2],growth inhibition [3],growth inhibition [4],growth inhibition [5],growth inhibition [6]
Cc1cc(=O)c2c(F)ccc(F)c2[nH]1,0% (inactive),4.5% (inactive),13.9% (inactive),-36.4% (inactive),-7.85% (inactive),12.7% (inactive)
COC(=O)C1C(=O)C=C(O)C2CCCCC21 (stereo not drawn),2.05% (inactive),-2.85% (inactive),-0.35% (inactive),-63% (inactive),-30.9% (inactive),2.5% (inactive)
O=[N+]([O-])c1cccnc1Oc1cccc(C(F)(F)F)c1,-16.8% (inactive),21.9% (inactive),14.4% (inactive),-7.95% (inactive),-16.1% (inactive),1.15% (inactive)
Cc1c(C2CCSc3ccccc3N2)sc2ccccc12 (stereo not drawn),-17.2% (inactive),-27.4% (inactive),11.3% (inactive),14.6% (inactive),4.65% (inactive),7.2% (inactive)
O=C(O)c1ccc(-c2ccc(C(=O)O)cc2I)c(I)c1,25.2% (inactive),2.2% (inactive),6.25% (inactive),-5.25% (inactive),0.15% (inactive),10% (inactive)
CN1C(=O)C(O)(CC(=O)c2ccccc2)c2ccccc21 (stereo not drawn),0.15% (inactive),17.7% (inactive),3.3% (inactive),-23.9% (inactive),23.4% (inactive),-5.65% (inactive)
CCOc1ccc(NS(=O)(=O)c2ccc(F)cc2)cc1,-27.4% (inactive),-21.3% (inactive),-26.9% (inactive),-6.2% (inactive),-24.1% (inactive),3.05% (inactive)
Nc1c2c(nn1-c1ccccc1)C(=O)N(CCc1ccccc1)C2,0.25% (inactive),14.2% (inactive),-6.05% (inactive),-0.65% (inactive),-3.25% (inactive),-1.4% (inactive)
Cc1ccc(S(=O)(=O)N2CCCSCCSCCCN(S(=O)(=O)c3ccc(C)cc3)CC2)cc1,8.85% (inactive),-10.8% (inactive),4% (inactive),-45% (inactive),-10.1% (inactive),2.05% (inactive)
O=S(=O)(O)c1cccc2nsnc12,-0.35% (inactive),-2.05% (inactive),-3.6% (inactive),13.1% (inactive),9.5% (inactive),-1.3% (inactive)
CCOc1ccc(N=Nc2ccc3oc(=O)c(/C(C)=N/NC(=O)CC(=O)Nc4cccc(OC)c4)cc3c2)cc1,44.5% (inactive),36% (inactive),25.2% (inactive),-17.3% (inactive),-5% (inactive),44.1% (inactive)
CC(=O)Nc1ccccc1C(C)=O,5.45% (inactive),-7.25% (inactive),-10.2% (inactive),10% (inactive),-8.05% (inactive),4.85% (inactive)
CC[O-].CC[O-].O=C([CH-]C(=O)c1ccccc1)CCCCCCCCC(=O)[CH-]C(=O)c1ccccc1.[Ti+4],-37.5% (inactive),-22.3% (inactive),5.1% (inactive),13.2% (inactive),2.85% (inactive),0.5% (inactive)
CCCCCCCCC1C(CCCCCCCC(=O)OC)C2(Cl)C(Cl)=C(Cl)C1(Cl)C2(Cl)Cl (stereo not drawn),25.6% (inactive),-11.5% (inactive),-1.05% (inactive),3.05% (inactive),-1.2% (inactive),14.3% (inactive)
COc1ccccc1NC(=O)CC(=O)N/N=C/c1ccc(N(CCC#N)S(=O)(=O)c2ccccc2)cc1,-48.4% (inactive),0.8% (inactive),-20.6% (inactive),10.4% (inactive),-15.8% (inactive),-14.5% (inactive)
CC1=C(C(=O)Nc2cc(C)ccn2)CCO1,4.55% (inactive),-11.4% (inactive),-7.2% (inactive),-33% (inactive),11.7% (inactive),15% (inactive)
CC(C)(C(=O)O)C(=O)O,6.9% (inactive),3.25% (inactive),0.6% (inactive),8.2% (inactive),21.4% (inactive),3.1% (inactive)
CC(=O)OC1CCC2(C)C(=CCC3C4CCC(=O)NC4(C)CCC32)C1 (stereo not drawn),43% (inactive),-1.8% (inactive),52.7% (inactive),-4.95% (inactive),8.4% (inactive),28.9% (inactive)
O=[N+]([O-])C(/C=C(\Cl)[N+](=O)[O-])=C(N1CCOCC1)N1CCOCC1,-4.7% (inactive),-1.2% (inactive),24.9% (inactive),-9.5% (inactive),13.9% (inactive),5.45% (inactive)
